USP8 block: inhibitors of human USP8 deubiquitinase. purified USP8, Ub-rhodamine cleavage fluorescence, 30 min. Ubiquitin carboxyl-terminal hydrolase 8 (Homo sapiens), P40818. inhibition, % at 20 µM. actives 4.2% (n = 47,000)
USP28 block: inhibitors of human USP28 deubiquitinase. AID 1645857, 2021. Ubiquitin carboxyl-terminal hydrolase 28 (Homo sapiens), Q96RU2. purified USP28, Ub-rhodamine cleavage fluorescence, 30 min. inhibition, % at 25 µM. actives 3% (n = 47,000)
USP17 inh: inhibitors of human USP17 deubiquitinase. Ubiquitin carboxyl-terminal hydrolase 17-like protein 5 (Homo sapiens), A8MUK1. purified USP17, Ub-rhodamine cleavage fluorescence, 3 h. inhibition, % at 50 µM. actives 6.5% (n = 47,000)
Target sequence (A8MUK1 whole entry, looked up): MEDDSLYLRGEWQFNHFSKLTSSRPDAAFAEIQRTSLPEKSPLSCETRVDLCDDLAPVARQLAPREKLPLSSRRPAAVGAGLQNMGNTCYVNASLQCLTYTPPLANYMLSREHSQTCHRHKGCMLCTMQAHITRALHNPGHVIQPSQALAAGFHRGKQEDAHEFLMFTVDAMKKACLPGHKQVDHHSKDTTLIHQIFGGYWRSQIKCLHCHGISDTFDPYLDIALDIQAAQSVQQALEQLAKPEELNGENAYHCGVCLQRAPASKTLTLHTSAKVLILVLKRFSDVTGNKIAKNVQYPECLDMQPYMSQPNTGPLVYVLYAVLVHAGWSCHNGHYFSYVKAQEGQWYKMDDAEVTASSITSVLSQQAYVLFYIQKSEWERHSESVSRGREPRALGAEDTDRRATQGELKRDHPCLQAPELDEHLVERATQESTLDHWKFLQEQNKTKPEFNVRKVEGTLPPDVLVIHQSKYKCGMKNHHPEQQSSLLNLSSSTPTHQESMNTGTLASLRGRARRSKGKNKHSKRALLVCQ
USP30 block: inhibitors of human USP30 deubiquitinase; actives 5.3% (n = 47,000); purified USP30, Ub-rhodamine cleavage fluorescence; AID 1645860, 2021; Ubiquitin carboxyl-terminal hydrolase 30 (Homo sapiens), Q70CQ3; inhibition, % at 25 µM
Numbers without * were called inactive; · = not tested or not shown. Hits are enriched below; roughly 13% of the tested compounds scored in any of these assays. Cut-off read from the data, not from the text of the source: active = inhibition above about 30%; inactive = the rest.

SMILES	USP8 block	USP28 block	USP17 inh	USP30 block
CC1CCc2c(sc3nc(CN4CCOCC4)nc(Oc4ccc5c(c4)OCO5)c23)C1 (configuration not stated)	-1	-5	-8	-14
Clc1cccc(COc2ccc(-n3cnnn3)cc2)c1	13	49*	12	18
Cc1ccc(NC(=O)Cn2c3ncccc3c(=O)n2-c2cccc(Cl)c2)cc1	5	-2	0	-23
Cc1ccc(NC(=O)N2C[C@@H]3c4nccn4-c4ccccc4[C@@H]3C2)cc1	1	-18	-15	0
Cc1ccc(-c2nc(-c3ccc(=O)[nH]c3)no2)cc1F	1	-30	-6	-54
COc1cc(OC)cc(-n2c(=O)c3sccc3n(CC(=O)Nc3ccc(C)cc3)c2=O)c1	2	8	62*	20
CCOC(=O)c1cccc(NC(=O)Nc2cccn3nc(C)nc23)c1	-11	83*	-14	14
Cc1c(C(=O)Nc2ccc(F)cc2Cl)sc2ncn(CC(=O)Nc3cccc(C(F)(F)F)c3)c(=O)c12	-8	·	-1	·
O=C(Nc1ccc2c(c1)OCO2)c1[nH]nc2c1CCc1ccccc1-2	85*	43*	66*	4
Cc1ccc(-c2cc(C(=O)Nc3nnc(C)s3)[nH]n2)c(O)c1	0	3	30	-38
CC(=O)N(O)CCC[C@@H]1NC(=O)[C@H](CCCN(O)C(C)=O)NC1=O	3	19	36*	-11
O=C(COc1ccc(Cl)cc1)Nc1ccccc1C(=O)Nc1ccccc1	-40	-16	-29	0
O=C(OCc1ccc([N+](=O)[O-])cc1)C1CCN(S(=O)(=O)c2cccc3cccnc23)CC1	-33	28	3	44*
Cn1c2ccc(F)cc2c2ncn(Cc3cccnc3)c(=O)c21	0	9	-1	31*
COc1ccc(CN2C(=O)N[C@@H](CCC(=O)Nc3cccc(OC)c3)C2=O)cc1	12	9	45*	4
COc1cc(C2CC(=O)c3cnc(NC(=O)c4ccccc4Cl)nc3C2)cc(OC)c1OC (configuration not stated)	10	13	7	30
Cc1ccc(CNC(=O)c2ccc3c(=O)nc4c(-c5ccccc5F)n[nH]n4c3c2)cc1	6	0	35*	6
O=C(Nc1ccccc1)Nc1ccc2ncccc2c1	-21	7	-20	-17
CCCCC1OC(=O)C2C(C)C(=O)OC12 (configuration not stated)	0	2	0	25
Cc1cccc(NC(=O)CCN2C(=O)c3cccnc3Sc3ccccc32)c1C	9	5	·	15
CCCOc1ccc(C(=O)Nc2ccc(S(=O)(=O)Nc3cc(C)nc(C)n3)cc2)cc1	-2	45*	-3	-7
Cn1cc(C(=O)Oc2ccc(C#N)cc2)c(C(F)(F)F)n1	3	-3	0	7
CCn1c(=O)c2cc(OC)c(OC)cc2n(CC(=O)c2ccc(OC)c(OC)c2)c1=O	0	5	11	47*
O=C(Nc1cccc(F)c1)c1cc(-c2ccncc2)n(-c2ccc(F)cc2)n1	11	2	6	15
Cc1ccccc1Cc1nc(-c2ccnc(N3CCOCC3)c2)no1	15	32*	9	13
SMILES	USP8 block	USP28 block	USP17 inh	USP30 block
O=C(Cn1cnc2c(cnn2-c2ccc(Cl)cc2)c1=O)NCc1ccccc1Cl	16	9	55*	29
COc1ccc(NC(=O)CN2CC(C)Sc3ccccc32)cc1 (configuration not stated)	44*	3	28	-16
CN(C)S(=O)(=O)c1cccc(NC(=O)c2ccc(N3CCCC3=O)cc2)c1	8	44*	48*	32*
Cc1ccc(NC(=O)c2cccc(-n3cnnc3)n2)cc1	0	·	4	·
CC(C)N1Cc2cc(C(=O)N3CCN(c4ccccc4F)CC3)sc2C1	3	6	8	21
O=C(c1cc(Cl)cc(Cl)c1)N1CC(c2nc(-c3cccnc3)no2)C1	-15	10	2	30*
COC(=O)COc1ccc(/C=N/NC(=O)c2ccc(CN3CCc4ccccc4C3)cc2)cc1	36*	17	25	54*
O=C1N(c2ccccc2)C2CS(=O)(=O)CC2N1c1ccc([N+](=O)[O-])cc1 (configuration not stated)	0	·	30*	·
O=C(NC1CCCCC1)C1=CCN(Cc2ccccc2)CC1	-18	-13	-17	-44
CSC[C@@H]1N/C(=C2/CC=CC2=O)[C@H]([C@@H](C)[C@@H]2C(=O)N(C)c3ccccc32)NC1=O	-300	-82	-77	-498
COc1ccc(-c2cc(C(=O)Nc3ccccc3F)on2)cc1	15	2	42*	0
c1ccc(-n2nnc(-c3noc(-c4cccnc4)n3)c2-c2ccncc2)cc1	20	11	16	54*
Clc1ccc2ncc(-c3nnnn3-c3ccc4ccccc4c3)c(-c3ccccc3)c2c1	9	7	0	-1
Cc1c(C(=O)NCc2ccccn2)oc2ccc3c(c12)C(=O)CC(C)(C)O3	7	3	-5	13
COc1cc(OCC(=O)NC(C)C)cc2c1C(=O)O[C@@H](C)CCCC(=O)CCCCC2	1	7	4	13
Cc1ccc(N2C(=O)C3C4CCCN4C4(C(=O)Nc5ccccc54)C3C2=O)cc1[N+](=O)[O-] (configuration not stated)	-91	-18	-8	-76
O=C(CNc1nc(Nc2ccccc2F)nc(Nc2ccccc2F)n1)Nc1ccccc1	6	49*	7	81*
O=C(CSCc1ccccc1F)NCc1ccc(F)cc1	-6	-3	-7	-4
Cc1nnc(SCC(=O)Nc2ccc3[nH]c(=O)[nH]c3c2)n1Cc1ccccc1	-21	14	42*	-1
O=C(Nc1ccc(F)cc1)c1ccc(-c2ccc(N3CCCC3)nn2)cc1	49*	17	13	1
Cn1ncc2c(=O)n(Cc3cccc(Cl)c3)cnc21	13	65*	10	26
CN1CCc2c(C#N)c(NCc3cccnc3)n3cnnc3c2C1	-13	-8	-19	-75
Cc1cc(=O)oc2cc(OCC(=O)NCc3ccncc3)ccc12	3	-1	5	10
O=C(Nc1cc(C(F)(F)F)cc(C(F)(F)F)c1)c1cnc2sccn2c1=O	-9	1	-5	-15
NC(=O)c1cc2ccccc2nc1C1CCN(C(=O)Cc2ccsc2)CC1	-8	-8	-16	-7
O=C1c2[nH]nc(-c3ccccc3O)c2C(c2ccc(F)cc2)N1Cc1ccco1 (configuration not stated)	71*	52*	39*	52*
Cc1cccc(NC(=O)CSc2nc3sc(C)cc3c(=O)n2Cc2ccco2)c1	5	-2	7	21
